Dicer inh – human Dicer pre-microRNA cleavage inhibition; Q9UPY3; hit rate 6% among 47,000; z-score at 25 µM; cat-ELCCA pre-miR-21 Dicer processing, chemiluminescence; stronger effect = higher value; in the data active means z-score above about 3, passing the limit was not always enough;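 further: plate controls were vehicle for no effect and no enzyme for full effect; higher signal means more uncleaved substrate so more Dicer inhibition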
Starred values were filed as active, the others as inactive; ! = not active in a repeat. Many of the other results were omitted from the sample, so hits are more common in it than they were.

SMILES	Dicer inh
Cc1ccc2[nH]c3c(N4CCCCC4)ncnc3c2c1	2.9
COc1ccc2oc(C(=O)c3ccc(Cl)c(C)c3)cc2c1	-0.49
CCCc1cc(=O)[nH]c(SCc2ccccc2Cl)n1	-3.9
O=C(NCc1ccc(S(=O)(=O)Nc2ccc3c(c2)OCCO3)s1)c1ccc(Cl)cc1	0.24
CC12c3ccccc3C(c3ccccc31)C1C(=O)NN(c3ccccc3)C(=O)C12 (stereo unspecified)	0.56
CC12CN3CC(C)(CN(C1)C3c1cc(Br)ccc1O)C2O (stereo unspecified)	-1.1
Cc1cc(C)c(C#N)c(Nc2ccc(-c3ccccc3)cc2)n1	1.3
O=C(Nc1ccc(S(=O)(=O)Nc2ncccn2)cc1)c1cc2ccccc2o1	0.46
Cn1ccnc1SCC(=O)Nc1nc2ccccc2s1	-0.98
Cc1ccc(Nc2cc(-c3ccccc3)nc3ncnn23)cc1	3.2*
COc1ccc(Nc2nc(N)nc(CN3CCOCC3)n2)cc1	-0.21
Cc1ccc(/C(O)=C2/C(=O)C(=O)N(c3ccc(O)cc3)C2c2ccccc2)cc1 (stereo unspecified)	0.95
COc1ccc(-c2c(C)nn3c(C)cc(C)nc23)cc1OC	4.8*
O=C(Nc1ccc(Cl)cc1)ON=C1CC2CCCC(C1)N2Cc1ccccc1	-1.5
CCOC(=O)Cc1[nH]nc2c1C(c1ccc(F)c(Oc3ccccc3)c1)C(C#N)=C(N)O2 (stereo unspecified)	-1.9
CSc1s[s+]c(SC)c1-c1ccccc1	-1.8
CC1=C(C(=O)OCCOc2ccccc2)C(c2ccc3c(c2)OCO3)C2=C(CCCC2=O)N1 (stereo unspecified)	0.59
CC1=C(C(=O)OCC2CCCO2)C(c2ccc3c(c2)OCO3)C2=C(CC(C)(C)CC2=O)N1 (stereo unspecified)	1.4
NC(=Nc1ccccc1)SCc1ccc([N+](=O)[O-])cc1	-1.4
O=S(=O)(Nc1ccccc1N1CCOCC1)c1ccc2c(c1)OCC2	7.6
CN(C)c1ccc2c3c(cccc13)C(=O)N(c1ccccc1)C2=O	3.4*
COc1cc(C(F)(F)F)nc2ccc(C)c(N)c12	2.5
Cc1onc(-c2c(Cl)cccc2Cl)c1C(=O)NC(C)(C)CC(C)(C)C	0.53
COc1ccc(OCC2CN=C(Nc3ccc(C)cc3)S2)cc1 (stereo unspecified)	0.22
Oc1ccccc1C1=NN2C(C1)c1ccccc1OC2c1ccsc1 (stereo unspecified)	4.5
SMILES	Dicer inh
COC(=O)c1cc(Cl)cc(Cl)c1-c1c(Cl)cc(Cl)cc1C(=O)OC	-0.82
CCOc1cc(C(Nc2ccccn2)c2ccc3ccc(C)nc3c2O)ccc1OC (stereo unspecified)	0.5
CCn1nc(C)c(Br)c1C(=O)O	0.12
N#Cc1c(-c2cccnc2)[nH]c(=S)[nH]c1=O	-0.38
CC12N=NCC1C(=O)N(c1ccccc1Cl)C2=O (stereo unspecified)	0.47
O=C(CSc1nc2ccccc2nc1N1CCOCC1)Nc1cccc(Br)c1	3.2*
CC1CCc2c(sc(NC(=O)c3ccncc3)c2C(N)=O)C1 (stereo unspecified)	-0.66
CC(=O)Oc1ccc2c(C)cc(=O)oc2c1	-0.41
S=C1C=C(N2CCCCC2)CC(c2cccs2)S1 (stereo unspecified)	4.9*
CCOc1cc(C)c(S(=O)(=O)Nc2cccnc2)cc1C	1.3
COCCc1nnc2n1N=C(c1ccc(Br)cc1)CS2	-0.4
CCn1c(C(O)c2ccc(N(C)C)cc2)nc2ccccc21 (stereo unspecified)	2.5
CCOC(=O)NC(=S)Nc1cc(C)cc(C)n1	0.02
O=C(O)CCCC(=O)NC1CCCc2ccccc21 (stereo unspecified)	-1.7
Cc1c(C)n(C(=O)CSc2ccccn2)c2ccccc12	0.06
CN(C)c1ccc(C2Nc3ccccc3NC3=C2C(=O)CC(c2ccccc2)C3)cc1 (stereo unspecified)	5.1
N#C/C(=C\N1CCN(Cc2ccccc2)CC1)S(=O)(=O)c1ccccn1	-1.4
COc1ccc(C2Nc3ccc(Br)cc3C(c3ccccc3)N2CC(=O)O)cc1 (stereo unspecified)	0.57
CN1CC2CCC1C[C@H](NC(=O)c1ccccc1)C2 (stereo partly specified)	1
CCOC(=O)C(NC(=O)c1ccccc1Cl)(Nc1cc(C)on1)C(F)(F)F (stereo unspecified)	0.4
CCOc1ccc(C(Nc2ccccn2)c2ccc3ccc(C)nc3c2O)cc1C (stereo unspecified)	3.5*
O=C1CC(c2ccc(Cl)cc2)c2ccc3ccccc3c2N1 (stereo unspecified)	0.16
C(=C\c1ccccc1)/CN1CCN(C/C=C/c2ccccc2)CC1	-1.6
CCOC(=O)CNC(=O)c1ccc(Cl)cc1	-0.21
CCCCc1c(O)nc(SCCN2CCOCC2)n(-c2ccccc2)c1=O	2.8
SMILES	Dicer inh
CC(=O)Nc1ccc2c(c1)[n+](C)c(C)n2-c1ccccc1	0.47
O=C(O)CCCc1ccc2ccc3cccc4ccc1c2c34	4*
CC1(C)CC(=O)C2=C(C1)Nc1cc3c(cc1C2c1ccc(Cl)cc1)OCO3 (stereo unspecified)	2.5
NC(=S)N/N=C/Cc1nnnn1-c1ccc(-c2ccccc2)cc1	3.2*
Cn1c(-c2cccc(Br)c2)cnc1NCc1ccccc1	3.8*
CCOC(=O)c1c(C)oc2ccc(OCC)cc12	1
COC(=O)c1ccc(Cn2c(C)cc(C)[n+]2C)o1	2.9
O=C(Nc1ncccn1)c1ccc(Cl)cc1	-0.85
NC(N)=N/N=C/c1ccc(Cl)cc1Cl	4.5*!
Nc1ccc2nc(SCc3ccc(Cl)cc3)sc2c1	3.9*
C=CCN1C(=O)C(O)(CC(=O)c2ccc(OC)cc2OC)c2ccccc21 (stereo unspecified)	-1.1
Cc1ccc(/C(O)=C2/C(=O)C(=O)N(CCCN(C)C)C23C(=O)N(C)c2ccccc23)cc1F (stereo unspecified)	-0.29
c1ccc(Nc2cc(-c3ccccc3)[nH]n2)cc1	-1.4
FC(F)(F)c1ccc(-c2n[nH]c(=S)o2)cc1	0.29
O=C1c2cccc3cccc(c23)C(=O)N1CCCCO	1.4
CC(C)(C)NC(=O)CSc1nnc(NC(=O)Cn2c(=O)oc3ccccc32)s1	1.6
COc1ccc(NC(=S)NCCCC2C=NNC2=O)cc1 (stereo unspecified)	0.41
Cn1c(=O)n(CC(=O)O)c2ccccc21	3.6*
CN(C)c1ccc(C2Nc3ccc(C(=O)c4ccccc4)cc3NC3=C2C(=O)CCC3)cc1 (stereo unspecified)	5*
Cc1ccc(CNCc2ccc3c(c2)OCO3)s1	-0.56
COc1ccc2c(c1)c(=O)oc1cc3occ(-c4ccc(F)cc4)c3cc12	1.5
COc1cc2c(C)[nH]c(=O)c([N+](=O)[O-])c2cc1OC	-1.7
Nc1nc2c(c(=O)[nH]1)C(c1ccc(F)cc1)CC(=O)N2 (stereo unspecified)	1.7
